# Measured values published in PubChem BioAssay.
# The source made the active and inactive calls.
# Test system: PRMT1 (protein arginine N-methyltransferase 1)
# Test: small molecules binding arginine methyltransferase PRMT1 – biochemical, small-molecule microarray, 635 nm fluorescence, primary screen (AID 1088);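 also: binding of Prmt1 protein to compounds spotted on small-molecule microarray slides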
# Conditions: higher = more signal
row,Compound,composite z-score
1,Cc1ccc([C@@H]2CC=C(C(=O)O)[C@H](c3ccccc3)N2S(=O)(=O)c2ccc(C)cc2)cc1,1.55
2,C=CCNC(=O)[C@H]1[C@@H]2C(=O)O[C@@H](c3ccccc3)[C@@H](c3ccccc3)N2[C@@H](c2ccc(O)cc2)[C@]12C(=O)Nc1ccc(C#CCNC(N)=O)cc12,0.0982
3,O=C(NCC(F)(F)F)[C@@H]1c2ccccc2C(=O)N(Cc2ccccc2Cl)[C@H]1c1ccc(CO)cc1,-0.809
4,C=C[C@H](OC)[C@@H](OC(=O)Nc1ccc(SC)cc1)c1ccc(OC)c(O)c1,0.0672
5,C=CC[C@]1(C(=O)OC)N=C(c2ccc(OCCCO)cc2)O[C@H]1c1ccccc1CN=[N+]=[N-],0.828
6,COC(=O)Cn1c(C(=O)N2CCCC2)cc2c1C[C@H]1CN(C(=O)c3ccccc3)[C@@](Cc3ccccc3)(C(=O)OC)[C@@H]21,-0.257
7,Cc1ccc(S[C@]2(C(=O)NCCCN(C)C)CC(=O)N(Cc3ccccc3)[C@@H]2c2ccc(CO)cc2I)cc1,0.25
8,C#CCCCON=C1C[C@@H](O)[C@@H](O)[C@@H]2[C@@H]3C(=O)N(Cc4ccc5c(c4)OCO5)C(=O)[C@@H]3CC[C@@H]12,0.652

# Test system: not listed separately
# Test: growth effects on S. cerevisiae YJM789 – YJM789 clinical isolate, OD600, 24 h, basal, primary screen (AID 1089);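 also: growth of clinical yeast isolate S. cerevisiae YJM 789 seeded 1000 cells per well; test concentration not given here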
# Conditions: higher = more signal, called active from +8 up or from −8 down
row,Compound,z-score
1,C[C@@H]1CC[C@H]2C(=O)N3[C@@H](CC[C@@H](C)[C@@H]3c3cccc(N4CCOCC4)c3)C(=O)N2[C@H]1c1cccc(N2CCOCC2)c1,0.123 (inactive)
2,O=C1c2ccccc2[C@](Cc2ccccc2I)(C(=O)O)[C@H](c2ccc(CO)cc2)N1C1CCCCC1,-0.602 (inactive)
3,COCCCNC(=O)[C@@]1(c2ccc([N+](=O)[O-])cc2)CC(=O)N(C2CCCCC2)[C@@H]1c1ccc(CO)cc1,-0.707 (inactive)
4,C=C(C(=O)CC[C@H](OC(=O)c1ccccc1-c1ccccc1C(=O)O)c1ccc(CO)o1)C(C)C,1.44 (inactive)
5,CSCC[C@@H]1NC(=O)CC=C[C@@H](C)COC(=O)[C@H](CCSC)NC(=O)CC=C[C@@H](C)COC1=O,-0.981 (inactive)
6,CC1=C([C@H](O)CCc2ccccc2)[C@H](CO)[C@@H]2C(=O)N(Cc3ccccc3)C(=O)[C@@H]2C1,-0.466 (inactive)
7,CO[C@H]1COC(=O)[C@@H](C)NC(=O)CC=C[C@@H](C)[C@H](OC)COC(=O)CC=C[C@@H]1C,-1.66 (inactive)
8,CC(C)NC(=O)[C@@]1(Cc2ccccc2I)c2ccccc2C(=O)N(C2CCCCC2)[C@H]1c1ccc(CO)cc1,0.401 (inactive)
9,O=C1O[C@@H](c2ccccc2)[C@@H](c2ccccc2)N2[C@@H](c3ccccc3OCCO)[C@]3(C(=O)Nc4ccc(C#CC5=CCCCC5)cc43)[C@@H](C(=O)O)[C@H]12,2.48 (inactive)
10,O=C1O[C@@H](c2ccccc2)[C@@H](c2ccccc2)N2[C@@H](c3ccc(OCCO)cc3)[C@]3(C(=O)Nc4ccc(C#CCCO)cc43)[C@@H](C(=O)N3CCN(c4ncccn4)CC3)[C@H]12,0.772 (inactive)
11,CC(=O)NCCCC[C@@H]1NC(=O)[C@@H]2C[C@H](C(=O)NCCCCCCN(C)C)[C@H](c3ccc(O)cc3)N2C1=O,0.146 (inactive)
12,O=C(NCc1ccccc1)[C@@]1(CCS(=O)(=O)c2ccccc2)COC(c2ccc(OCCCO)cc2)=N1,-0.53 (inactive)
13,O=C1O[C@@H](c2ccccc2)[C@@H](c2ccccc2)N2[C@@H](c3ccc(O)cc3)[C@]3(C(=O)Nc4ccccc43)[C@@H](C(=O)N3CCN(c4ncccn4)CC3)[C@H]12,0.2 (inactive)
14,COc1ccc(C(O)C2C=CC3C(=O)N(C)C(=O)C3N2N2CCCCC2)cc1OCc1ccccc1 (configuration not stated),0.371 (inactive)
15,COc1cc([C@@H]2N[C@H](C(=O)O)Cc3c2[nH]c2ccccc32)cc(OC)c1OC,-0.258 (inactive)
16,COCCOC(=O)N1C(=O)[C@@]2(c3cc(C#CC4=CCCCC4)ccc31)[C@H](C(=O)NC[C@H](O)c1ccccc1)[C@H]1C(=O)O[C@H](c3ccccc3)[C@H](c3ccccc3)N1[C@@H]2c1ccccc1OCCO,2.24 (inactive)
17,COc1ccc(CCNC(=O)[C@@]2(c3ccc([N+](=O)[O-])cc3)CC(=O)N(C(C)C)[C@@H]2c2ccc(CO)cc2)cc1,-1.15 (inactive)
18,CC(=O)NCCCC[C@@H]1NC(=O)[C@H]2C[C@@H](C(=O)NCCCCCCN(C)C)[C@@H](c3ccc(O)cc3)N2C1=O,-0.139 (inactive)
19,NC(=O)NCC#Cc1ccc2c(c1)[C@]1(C(=O)N2)[C@H](c2ccccc2OCCO)N2[C@H](c3ccccc3)[C@H](c3ccccc3)OC(=O)[C@H]2[C@@H]1C(=O)N1CCN(c2ncccn2)CC1,1.73 (inactive)
